High-throughput results deposited in PubChem BioAssay by Sanford-Burnham Center for Chemical Genomics.
Shown are actives, neighbours in structure and some others; about 31% of the full set was active somewhere.
CYP2C9 act: human CYP2C9 activators, primary screen, biochemical, luminescence; Cytochrome P450 2C9 (Homo sapiens), P11712; AID 1024, 2008; 96,000 tested, 1.4% active; recombinant CYP2C9, luciferin-H conversion; stronger effect = higher value; factor 1 = untreated enzyme, 0 = blocked; activation factor at 5 µM;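 active = activation factor of 2 or more for CYP2C9 at a 5 µM dose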;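 note: 0 = sulfaphenazole-blocked wells and 1 = vehicle-only wells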
CYP2C9 inh: blockers of cytochrome P450 2C9 activity – biochemical, luminescence, ADME assay, primary screen; CYP2C9 Supersomes, luciferin-H conversion; inhibition, % at 5 µM; 96,000 tested, 20% active;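 active = blocking of liver enzyme CYP2C9 beyond about 50% at 5 µM, limit read from the data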
CYP2C19 inhib: blockers of cytochrome P450 2C19 activity – biochemical, luminescence, ADME assay, primary screen; P33261; CYP2C19 Supersomes, luciferin-H EGE luminescence, 30 min; inhibition, % at 5 µM; 96,000 tested, 21% active; AID 778, 2007;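 active = CYP2C19 inhibition above a set limit at 5 µM in the primary screen, cut at about 50% in these data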;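 note: plate controls were negative control wells for no effect and 2.5 mM tranylcypromine positive control for full effect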
Target sequence (P33261 whole entry, looked up): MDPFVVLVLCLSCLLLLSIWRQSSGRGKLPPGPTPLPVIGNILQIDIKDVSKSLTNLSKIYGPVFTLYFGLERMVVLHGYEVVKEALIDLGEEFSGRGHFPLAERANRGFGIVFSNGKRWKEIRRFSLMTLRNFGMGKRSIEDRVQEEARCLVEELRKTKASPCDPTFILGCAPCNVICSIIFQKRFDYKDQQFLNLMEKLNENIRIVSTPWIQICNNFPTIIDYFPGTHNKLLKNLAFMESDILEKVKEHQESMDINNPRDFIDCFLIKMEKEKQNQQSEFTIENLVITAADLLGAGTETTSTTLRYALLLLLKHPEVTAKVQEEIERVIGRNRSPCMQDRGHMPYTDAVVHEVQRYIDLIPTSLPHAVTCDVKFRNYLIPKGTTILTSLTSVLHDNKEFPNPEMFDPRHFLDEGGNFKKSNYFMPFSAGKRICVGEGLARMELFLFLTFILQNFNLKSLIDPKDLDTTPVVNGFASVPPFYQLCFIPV
CYP2C19 activ: human CYP2C19 activators, primary screen, biochemical, luminescence. Cytochrome P450 2C19 (Homo sapiens), P33261. recombinant CYP2C19, luciferin-H EGE luminescence; stronger effect = higher value; 0 = fully inhibited enzyme, 1 = untreated enzyme. activation factor at 5 µM. 96,000 tested, under 10 active. AID 1025, 2008;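 active = activation factor of at least 2 at 5 µM in the primary screen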;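 note: 0 = wells with 2.5 mM tranylcypromine and 1 = vehicle-only wells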
* = called active by the depositor.

COc1ccc(Nc2ncnc3c2cnn3Cc2ccccc2)cc1 was read as CYP2C9 act 0.6, CYP2C9 inh 44.0, CYP2C19 inhib 55.0* and CYP2C19 activ 0.4.
O=C(c1ccco1)N1CCN(S(=O)(=O)c2cccc3nsnc23)CC1 was read as CYP2C9 act 0.7, CYP2C9 inh 32.5, CYP2C19 inhib 74.9* and CYP2C19 activ 0.3.
Screening CCN(CC)CCCNC(=O)C1CCC(=O)N(c2ccc(OC)cc2)C1c1ccc(F)cc1 (stereo unspecified) returned CYP2C9 act 1.2, CYP2C9 inh -19.5, CYP2C19 inhib -20.7 and CYP2C19 activ 1.2.
`Cc1ccc(S(=O)(=O)N(CC(=O)NCc2ccco2)Cc2ccc(F)cc2)cc1` gave CYP2C9 act 0.4, CYP2C9 inh 57.9*, CYP2C19 inhib 33.6 and CYP2C19 activ 0.7.
COCCCNC(=O)c1cn(CC(C)C)c(=O)c2c1c1ccccc1n2C was read as CYP2C9 act 0.5, CYP2C9 inh 45.1, CYP2C19 inhib 22.9 and CYP2C19 activ 0.8.
For CCOCCCNC(=O)COc1ccc(OC)cc1 the results were CYP2C9 act 0.9, CYP2C9 inh 8.3, CYP2C19 inhib 38.2 and CYP2C19 activ 0.6.
Screening COc1ccc(NC(=O)CN2CCCN(S(=O)(=O)c3ccc(F)cc3)CC2)cc1 returned CYP2C9 act 0.5, CYP2C9 inh 53.1*, CYP2C19 inhib 88.6* and CYP2C19 activ 0.1.
`C=CCc1ccc(OCCCOc2ccc(C)c(C)c2)c(OC)c1` gave CYP2C9 act 0.8, CYP2C9 inh 19.5, CYP2C19 inhib 15.9 and CYP2C19 activ 0.8.
Screening O=C(NC1CCCC1)C(c1ccsc1)N(C(=O)Cc1cccs1)c1cccc(F)c1 (stereo unspecified) returned CYP2C9 act 0.9, CYP2C9 inh 8.2, CYP2C19 inhib 3.0 and CYP2C19 activ 1.
For Cc1cc(NC(=O)c2ccc3c(c2)C(=O)N(C2CCCCC2)C3=O)no1 the results were CYP2C9 act 0.9, CYP2C9 inh 5.6, CYP2C19 inhib -5.9 and CYP2C19 activ 1.1.
`O=C(CN(C1CCCCC1)S(=O)(=O)c1ccc(F)cc1)NCc1ccncc1` gave CYP2C9 act 0.2, CYP2C9 inh 82.8*, CYP2C19 inhib 85.6* and CYP2C19 activ 0.1.
For O=C(O)c1ccccc1C(=O)OCc1ccccc1 the results were CYP2C9 act 1.1, CYP2C9 inh -8.3, CYP2C19 inhib -2.2 and CYP2C19 activ 1.
`CCCCOCCCNC1=NCCCCC1` gave CYP2C9 act 1, CYP2C9 inh 0.4, CYP2C19 inhib -0.9 and CYP2C19 activ 1.
`COc1ccc(C2CC(C(F)(F)F)n3ncc(C(=O)Nc4cccc(O)c4)c3N2)cc1OC` (stereo unspecified) gave CYP2C9 act 0.5, CYP2C9 inh 50.2*, CYP2C19 inhib 18.9 and CYP2C19 activ 0.8.
Screening CCOC(=O)c1ccc(N2C(=O)c3n[nH]c(C)c3C2c2ccccn2)cc1 (stereo unspecified) returned CYP2C9 act 0.3, CYP2C9 inh 69.3*, CYP2C19 inhib 42.1 and CYP2C19 activ 0.6.
`O=C(OCC#CCSc1nnc(-c2ccc([N+](=O)[O-])cc2)o1)c1cccs1` gave CYP2C9 act 0.9, CYP2C9 inh 6.5, CYP2C19 inhib -11.0 and CYP2C19 activ 1.1.
C#CCOc1ccc(Cl)cc1/C=N/O was read as CYP2C9 act 0.6, CYP2C9 inh 44.6, CYP2C19 inhib 51.2* and CYP2C19 activ 0.5.
Screening CCN(CC)S(=O)(=O)c1cccc(C(=O)NC(C(=O)Nc2nnc(C)s2)C(C)C)c1 (stereo unspecified) returned CYP2C9 act 0.2, CYP2C9 inh 78.1*, CYP2C19 inhib 43.1 and CYP2C19 activ 0.6.
Screening O=C(Oc1ccc2ccc(=O)oc2c1)N1CCOCC1 returned CYP2C9 act 1.2, CYP2C9 inh -15.2, CYP2C19 inhib -9.2 and CYP2C19 activ 1.1.
For CCN1C(=O)c2cccc3c(S(=O)(=O)Nc4ccccc4OC)ccc1c23 the results were CYP2C9 act 0, CYP2C9 inh 98.8*, CYP2C19 inhib 61.4* and CYP2C19 activ 0.4.
`CS(=O)(=O)N(CC(=O)N1CCOCC1)Cc1ccc(Cl)cc1` gave CYP2C9 act 1.1, CYP2C9 inh -6.0, CYP2C19 inhib 56.2* and CYP2C19 activ 0.4.
CC(C)(C)n1nc(-c2ccc(Cl)cc2)c2c(N)ncnc21 was read as CYP2C9 act 0.9, CYP2C9 inh 12.9, CYP2C19 inhib 58.6* and CYP2C19 activ 0.4.
Screening O=C(Nc1nc(-c2ccc(Cl)s2)cs1)c1ccncc1 returned CYP2C9 act 0.7, CYP2C9 inh 29.4, CYP2C19 inhib 50.9* and CYP2C19 activ 0.5.
CCN(CC)C(=O)CN1C(=O)C2(OCC(C)(c3ccccc3)CO2)c2ccccc21 (stereo unspecified) was read as CYP2C9 act 0.2, CYP2C9 inh 77.4*, CYP2C19 inhib 86.0* and CYP2C19 activ 0.1.
`COc1ccc(/C(O)=C2/C(=O)C(=O)N(Cc3cccnc3)C2c2ccco2)cc1OC` (stereo unspecified) gave CYP2C9 act 0.6, CYP2C9 inh 36.6, CYP2C19 inhib 25.9 and CYP2C19 activ 0.7.
CS(=O)(=O)N(CC(=O)N1CCC(C(N)=O)CC1)c1ccc(Oc2ccccc2)cc1 was read as CYP2C9 act 1, CYP2C9 inh 2.9, CYP2C19 inhib -9.5 and CYP2C19 activ 1.1.
`CCOC(=O)CSc1nnc(C)n1N` gave CYP2C9 act 1, CYP2C9 inh -2.2, CYP2C19 inhib 3.2 and CYP2C19 activ 1.
`c1ccc(CNc2ccc3ccccc3n2)nc1` gave CYP2C9 act 1.1, CYP2C9 inh -12.7, CYP2C19 inhib 75.3* and CYP2C19 activ 0.2.
`CCCCCNC(=O)c1ccc2c(=O)[nH]c3c(C(=O)NCC4CCCO4)sc(=S)n3c2c1` (stereo unspecified) gave CYP2C9 act 0.1, CYP2C9 inh 94.9*, CYP2C19 inhib 34.8 and CYP2C19 activ 0.7.
Screening C/C(N)=C(/C#N)C(=O)CSc1n[nH]c(-c2ccccc2Br)n1 returned CYP2C9 act 0.8, CYP2C9 inh 19.4, CYP2C19 inhib 97.0* and CYP2C19 activ 0.
COc1ccccc1C1SCCN1S(=O)(=O)c1cccc(C(F)(F)F)c1 (stereo unspecified) was read as CYP2C9 act 1.6, CYP2C9 inh -63.4, CYP2C19 inhib 31.0 and CYP2C19 activ 0.7.
`Cc1nnc(SCc2ccccc2F)n1NCc1cccs1` gave CYP2C9 act 0.4, CYP2C9 inh 55.4*, CYP2C19 inhib 92.9* and CYP2C19 activ 0.1.
